The campaign covered roughly 420,000 compounds. About 64,000 (15%) were called active. Not shown: some 27% with an inconclusive outcome. The list is a sample of the results. Values without a mark were called inactive. The call rests on the fitted dose curve; in most records, active means well fitted inhibition curve with a large enough effect; inconclusive means small, poorly fitted or top-dose-only effect; inactive means flat fitted curve, though single readings scatter.
assay: qHTS for Inhibitors of human tyrosyl-DNA phosphodiesterase 1 (TDP1): qHTS in cells in absence of CPT; conditions: DT40 Tdp1-/- hTDP1 cells, no CPT, ATP luminescence, 48 h; activity change, negative = growth inhibition: at 46.2 µM (top of the series); further: nearly all actives have a fitted effect of over 55% in size
Method in brief: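 Chicken DT40 Tdp1-/- cells complemented with human TDP1, screened without camptothecin (DMSO vehicle only), 400 cells/well. Compounds pin-transferred, cells incubated at 37 °C for at least 48 hr. Growth read as ATP-dependent luminescence (CellTiter-Glo, 30 min at RT).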
On the % scale 0 is the no-effect control and ±100 the full control effect; potency means the concentration at half of the fitted maximal effect.

| SMILES | activity change, negative = growth inhibition [%] | Potency |
| --- | --- | --- |
| CC(C)(C)c1ccc(Oc2ccc(N)cc2)cc1 | -18.1 | – |
| Cc1cccc(NC(=O)CN2C(=O)c3ccccc3C2=O)c1C | 1.62 | – |
| COc1ccc(-c2c(C)c3ccc(O)c(CN4CCN(C)CC4)c3oc2=O)cc1OC | 0.717 | – |
| Cc1nn(-c2ccccc2)c(Cl)c1C(=O)Nc1ccccc1 | -11.2 | – |
| CCn1ccnc1CN(C)C(=O)c1ccc2nc(Cc3ccc(OC)cc3)oc2c1 | -4.12 | – |
| CCOc1ccc(C2C(C(=O)NC)=C(C)Nc3nc4ccccc4n32)cc1OC (stereo not given) | 0.6 | – |
| O=C(C1CCN(C2CCN(Cc3cccc4c3OCO4)CC2)CC1)N1CCOCC1 | -10.3 | – |
| CCOC(=O)C1C(c2ccc(O)cc2)NC(=O)NC1(O)C(F)(F)F (stereo not given) | 16.9 | – |
| CC(=O)N(O)CCCCCNC(=O)CCC(=O)N(O)CCCCCNC(=O)CCC(=O)N(O)CCCCCNC(=O)CCC(=O)O | -5.15 | – |
| Cc1nc(NCc2ccccc2)c(C(N)=O)c2c1COC(C)(C)C2 | -11.4 | – |
| O=C(COC(=O)/C=C/c1cccs1)NC1CCCCC1 | 16.1 | – |
| COc1cccc(CCNC(=O)COc2cccc3c2OC(C)(C)C3)c1 | -28 | – |
| Cc1ccc(C(=O)CSc2ccccc2C(=O)O)cc1 | 4.44 | – |
| Cc1cc[n+](C2CCCCC2)cc1 | – | 15.8 µM (active) |
| CS(=O)(=O)N1CCN(CC(=O)NC2CCCC2)CC1 | -27.4 | – |
| O=C(NCCCN1CCOCC1)c1cc2c(s1)CCC2 | -0.232 | – |
| COc1ncnc2sc3c(c12)CCCC3 | -6.77 | – |
| C#CCOc1ccccc1/C=C1/C(=O)ON=C1C | – | 14.6 µM (active) |
| COc1ccc(NS(=O)(=O)c2cccc(C(=O)NCCc3ccc(S(N)(=O)=O)cc3)c2)cc1 | -13.7 | – |
| Nc1cccnc1Sc1ccccc1 | -8.79 | – |
| CCN1N=C(c2ccccc2)CCC1=O | 0.898 | – |
| CCN(CC)c1ccc(NC(=O)Cn2nc3c(cc2=O)CCCC3)c(C)c1 | -5.62 | – |
| CC(C)c1cc(C(=O)N/N=C/c2ccoc2)c(O)c(C(C)C)c1 | 12.3 | – |
| CC1(C)CC(=O)C=C(N2CCOCC2)C1 | 20.4 | – |
| Cc1cc(=O)n2c3c(cccc13)CCC2 | -12 | – |

| SMILES | activity change, negative = growth inhibition [%] | Potency |
| --- | --- | --- |
| CCC1C(=O)c2ccccc2N(C)C1=O (stereo not given) | -14.1 | – |
| CCCSc1nsc(N)n1 | -9.3 | – |
| CCn1c(SCC(=O)N(C)C2CCS(=O)(=O)C2)nnc1-c1cccs1 (stereo not given) | 9.93 | – |
| Cc1cccc(C)c1NC(=O)C(c1ccccc1)N1CC(=O)Nc2ccccc21 (stereo not given) | -13.2 | – |
| C=CCOC(=O)N1CCC2CC1c1cc(-c3ccc(OC)cc3)ccc12 (stereo not given) | – | 16.4 µM (active) |
| COC(=O)c1ccc(S(=O)(=O)N2CCc3ccccc3C2)cc1 | -27.5 | – |
| CN(C)C(=O)Cn1c(=O)n(S(=O)(=O)c2ccccc2)c2ccccc21 | 1.81 | – |
| CCOc1cc(/C=C(\C#N)c2nc(-c3cccs3)c(NC(C)=O)s2)ccc1O | – | 3.66 µM (active) |
| NS(=O)(=O)c1cccc(NC(=O)CN2CCCc3ccccc32)c1 | -2.52 | – |
| CCOC(=O)c1nnn(-c2nonc2-n2cccc2)c1CN1CCOCC1 | -16.4 | – |
| COc1cccc(N2CC(NS(=O)(=O)c3ccc(Cl)cc3)CC2=O)c1 (stereo not given) | -18.3 | – |
| COc1cccc(N2C(=O)CC(N3CCc4ccccc4C3)C2=O)c1 (stereo not given) | 7.01 | – |
| COc1ccccc1CNc1ncnc2ccc(-c3c(C)noc3C)cc12 | – | 11.6 µM (active) |
| Cc1cc(C)c(C(=O)CSc2nc(C)cc(=O)[nH]2)c(C)c1 | -5.13 | – |
| CC(=O)Nc1ccc(S(=O)(=O)NC2(C(F)(F)F)C(=O)Nc3c2c(=O)[nH]c(=O)n3Cc2ccccc2)cc1 (stereo not given) | -32.8 | – |
| COc1cccc(Cn2c(=O)c(CCc3ccccc3)nc3cnc(N(C)C)nc32)c1 | -6.83 | – |
| COC(=O)c1ccc(NCc2cc(O)ccc2O)cc1 | – | 4.61 µM (active) |
| Cc1ccc(NC(=S)NCCc2ccc(Cl)cc2)c(C)c1 | – | 18.4 µM (active) |
| O=C(NCc1cccnc1)Nc1cccc(NC(=O)NCc2cccnc2)c1F | 12.9 | – |
| O=C(CCCN=C1NS(=O)(=O)c2ccccc21)OCC(=O)c1ccc(F)c(F)c1 | -2.32 | – |
| O=C(NCCS(=O)(=O)N1CCN(c2ccccc2)CC1)c1ccco1 | -3.54 | – |
| COC(=O)c1ccc(COc2ccc(/C=C/C(=O)c3ccc(OC)c(CSCC(=O)O)c3)cc2OC)cc1 | -10.6 | – |
| Cc1cnc(C(=O)OCC(=O)NCCCc2ccccc2)cn1 | -4.9 | – |
| O=C(NC1CCN(Cc2ccccc2)CC1)c1cc(Br)c(Br)[nH]1 | – | 16.4 µM (active) |
| NNC(=O)c1ccc(Cl)cc1Cl | 20.2 | – |

Reference: PubChem BioAssay AID686978 (National Center for Advancing Translational Sciences (NCATS), 2013)
